An excerpt weighted towards active compounds, which were near 2.4% of everything screened.
p97 ATPase inh = inhibitors of human p97 ATPase, primary screen, biochemical; recombinant p97 ATPase, Kinase-Glo ATP luminescence, 3 h; AID 1481, 2009; Transitional endoplasmic reticulum ATPase (Homo sapiens), P55072; actives 0.42% (n = 220,000); inhibition, % at 8 µM; in the data active = inhibition above about 15%;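 note: 0% = DMSO vehicle and 100% = wells lacking enzyme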
EP2 mod = EP2 receptor modulators, cAMP readout, primary screen, cell-based, HTRF cAMP, PGE2 stimulation | EP2-expressing cells, cAMP HTRF FRET, PGE2 co-stimulation | induction, % at 25 µM | actives 0.83% (n = 260,000);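 active = compounds whose cAMP rise, as percent of the full-agonist control response, exceeds 60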;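 note: rat C6 glioma line stably carrying human EP2 under a CMV promoter; the protocol text gives 20 µM as final concentration; 100% = response of wells given 1 µM PGE2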
Arbovirus inh = antivirals against arbovirus infection, primary screen, cell-based, full library, 10K replicate subset; inhibition, % at 10 µM; AID 1251, 2008; arbovirus infection cell-based antiviral screen; actives 0.37% (n = 200,000); in the data active = inhibition above about 30%
Hck-Nef inh = inhibitors of Nef-activated human Hck kinase, primary screen, biochemical, Z-Lyte FRET, 384-well, Hck-YEEI. actives 0.68% (n = 220,000). Recombinant Hck-YEEI plus Nef, Z-Lyte FRET kinase assay. inhibition, % at 20 µM. Tyrosine-protein kinase HCK (Homo sapiens), P08631. AID 463187, 2010;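 active = Hck-Nef kinase inhibition above about 50%, limit read from the data; inactive = inhibition below that limit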;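 note: 0% = DMSO with Hck plus Nef and 100% = Hck alone without Nef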
Target sequence (P08631 whole entry, looked up): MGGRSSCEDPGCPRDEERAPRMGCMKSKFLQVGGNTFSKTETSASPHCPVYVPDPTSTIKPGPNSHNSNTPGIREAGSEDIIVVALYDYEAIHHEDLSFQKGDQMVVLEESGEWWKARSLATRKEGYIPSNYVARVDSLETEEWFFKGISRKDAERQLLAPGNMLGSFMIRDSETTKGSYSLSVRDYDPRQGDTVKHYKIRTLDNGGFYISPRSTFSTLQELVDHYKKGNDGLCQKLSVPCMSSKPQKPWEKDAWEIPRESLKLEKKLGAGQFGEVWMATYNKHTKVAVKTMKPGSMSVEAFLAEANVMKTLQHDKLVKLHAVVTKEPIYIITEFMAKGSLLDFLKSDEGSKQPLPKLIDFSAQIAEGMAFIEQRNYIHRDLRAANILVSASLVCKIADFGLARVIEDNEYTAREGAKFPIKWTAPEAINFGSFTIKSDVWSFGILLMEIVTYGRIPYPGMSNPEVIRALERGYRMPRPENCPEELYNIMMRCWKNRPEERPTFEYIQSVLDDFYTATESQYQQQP
PGE2 EP2 inh = human EP2 receptor antagonists, primary screen, TR-FRET cAMP, C6 glioma cells | Prostaglandin E2 receptor EP2 subtype (Homo sapiens), P43116 | C6 glioma cells expressing human EP2; cells stimulated with saturating PGE2 | inhibition, % at 25 µM | actives 0.52% (n = 260,000) | AID 1422, 2008;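 active = percent inhibition above 40 after rounding to a whole number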;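 note: rat C6 glioma host cells with rolipram phosphodiesterase inhibitor present; the protocol text gives 20 µM as final concentration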
* marks the source's active call; other numbers are inactive results; nt = no result shown; + = active, no number; ! = repeats disagree.

SMILES	p97 ATPase inh	EP2 mod	Arbovirus inh	Hck-Nef inh	PGE2 EP2 inh
Cc1nn(CC(=O)NC(C)CCc2ccccc2)c(=O)c2cc3sccc3n12 (stereo unspecified)	nt	-28	nt	nt	nt
CCCn1c(SCC(=O)Nc2cccc(Cl)c2)nnc1-c1ccncc1	nt	-28	nt	nt	15
CCCn1c(=O)c(C(=O)Nc2ccccc2C(=O)OC)c(O)c2ccccc21	5	63*	13	0	6
C/C(=N\NC(=O)c1ccccc1O)c1ccc(Br)s1	1	-33	-7	2	7
COc1cc2c(c3oc(-c4ccccc4)cc(=O)c13)C=CC(C)(C)O2	0	-12	-20	20	50*
CCc1c(C)sc(NC(=O)CSc2nc(-c3cccs3)cc(C(F)(F)F)n2)c1C#N	nt	11	nt	nt	9
Cn1ccnc1Sc1nc2ccccc2nc1NS(=O)(=O)c1ccccc1	4	50	-4	-3	52*
COc1cccc(Cn2c3cc(C)sc3c3cnn(CC(N)=O)c(=O)c32)c1	nt	-2	nt	nt	nt
O=C(CC1CCCCC1)Nc1ccc(Cl)cn1	nt	-19	nt	nt	6
Cc1sc2nc(C3CC3)n(C3CCN(C(=O)C4CCC4)CC3)c(=O)c2c1C	nt	19	nt	nt	nt
Cc1ccc(S(=O)(=O)N2CCN(C(=O)CNC3CCCCC3C)CC2)cc1 (stereo unspecified)	nt	-6	nt	nt	6
NC(N)=N/N=C/c1ccc(OCc2ccccc2Cl)cc1	14	33	-42	3	96*
CCN1/C(=C/C(C)=C/c2sc3ccccc3[n+]2CC)Sc2ccccc21	-10	-255	-32	39	+
COc1ccc(-c2cc3nc4ccccc4n3c(N)c2C#N)cc1	14	-26	nt	68*	14
O=C(Nc1nc(-c2nc3ccccc3s2)cs1)C1COc2ccccc2O1 (stereo unspecified)	2	-43	16	-3	42*
Cn1c(=O)sc2cc(S(=O)(=O)O)ccc21	nt	-30	nt	nt	7
COCCSc1nnc(NC(=O)C2CCCCC2)s1	1	14	32*	5	6
CCSc1ccccc1C(=O)N1CCCC1	-3	1	-4	1	1
COc1ccc2ccccc2c1/C=N/N1C(=O)CSC1=S	1	-27	32*	16	5
ClC(=Nc1cccc2ccccc12)N(c1ccccc1)c1ccccc1	nt	38	nt	nt	40*
O=C(O)c1ccc2c(c1C(=O)O)C(=O)OC2(c1ccc(O)cc1)c1ccc(O)cc1	nt	20	nt	nt	44*
CCOc1ccc(NC(=O)Cn2sc3nc(C)cc(C)c3c2=O)cc1	4	-41	nt	-136	122*
COc1ccc(-c2nnc(-c3ccc(Br)o3)o2)cc1OC	-2	-16	34*	1	20
N#C/C(=C\c1ccc(O)c([N+](=O)[O-])c1)c1nc2ccccc2s1	9	-80	46*	43	11
COc1cc(/C=N/N2C(=O)CSC2=S)cc(Br)c1O	-3	2	-1	76*	6
SMILES	p97 ATPase inh	EP2 mod	Arbovirus inh	Hck-Nef inh	PGE2 EP2 inh
CC(C)c1ccc(NC(=O)COc2ccccn2)cc1	-7	-17	8	-37	95*
CCOc1cccc(C2C3=C(CCCC3=O)N(C)C3=C2C(=O)CCC3)c1	nt	-27	nt	nt	11
CC1(C)CC2(CCCN(C(=S)Nc3ccccc3)C2)CCO1 (stereo unspecified)	-5	-7	nt	3	3
C=CCn1ncc2c3sc(C)cc3n(Cc3cccc(OC)c3)c2c1=O	nt	15	nt	nt	nt
COc1cc2c(cc1OC)C(C)N(C(C)=O)CC2 (stereo unspecified)	-1	9	-7	8	8
CNCc1ccccc1Sc1cc(O)ccc1O	-2	-3	-9	2	106*
Clc1ccc(/C=N/NC(=Nc2ccccc2)c2ccccn2)c(Cl)c1	-3	61*	7	0	nt
COc1ccc(Cc2ccccc2C(=O)O)c2ccccc12	nt	12	nt	nt	13
CC(C(=O)N1CCN(Cc2ccco2)C[C@@H]1C(C)C)c1n[nH]c(=O)c2ccccc12 (stereo partly specified)	nt	-15	nt	nt	10
